Screening data: PubChem BioAssay, National Center for Advancing Translational Sciences (NCATS)
A selection: hits, their analogues and other compounds. The true share with any hit is near 7.8%.
VACV Venus inh: inhibitors of vaccinia virus (Venus reporter); Vaccinia virus Venus reporter expression, fluorescence; Potency, µM (highest dose often 36.5 µM), for the others: top-dose activity change, negative = inhibition, actives largely listed as inhibitors; AID 720580; actives 0.46% (n = 330,000); calls by dose curve; tested in A549 cells; also: potency is read from the fitted curve at half-maximal effect; % is scaled to controls: 0 for no effect and ±100 for the full control effect; nearly all actives have a fitted effect of over 30% in size
HCMV inh: human cytomegalovirus inhibition; HFF cells, HCMV-luciferase reporter, 72 h; active compounds read low; actives 4.5% (n = 410,000); activity change, negative = inhibition, % at 57.5 µM; AID 1259415; in the data active = activity change below about -60%; inconclusive = no clear call, values can overlap the other calls; inactive = above about -39%; also: % is scaled to controls: 0 for no effect and ±100 for the full control effect
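Compounds were evaluated in HFFs infected with an HCMV luciferase reporter virus (MOI 1 PFU/cell). Luciferase in lysates collected 72 h post infection served as the replication measure.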
Marburg entry inh: blocks Marburg virus binding to or entry into cells; Marburg virus pseudotyped entry inhibition, cell reporter; Potency, µM (doses to about 37.8 µM), inactives show at the top dose activity change, negative = inhibition, actives largely listed as inhibitors; actives 1.8% (n = 300,000); AID 540276; calls by dose curve; tested in HEK293 cells; also: potency is read from the fitted curve at half-maximal effect; % is scaled to controls: 0 for no effect and ±100 for the full control effect
LASV entry inh: inhibitors of Lassa virus binding or cell entry; Lassa virus pseudotype entry inhibition, cell reporter; Potency, µM (top dose mostly 37.9 µM), for inactives: top-dose activity change, negative = inhibition, actives largely listed as inhibitors; actives 1.2% (n = 300,000); AID 540256; calls by dose curve; tested in HEK293 cells; also: potency is read from the fitted curve at half-maximal effect; % is scaled to controls: 0 for no effect and ±100 for the full control effect; nearly all actives have a fitted effect of over 50% in size
HCV inhibitor: HCV inhibition; Huh7.5.1 HCVcc-Cre infection, luciferase reporter, 44 h; Potency, µM (series often up to 41.8 µM), for inactives: at the highest dose activity change, negative = inhibition, usual class: inhibitors; actives 3.4% (n = 340,000); also: potency is read from the fitted curve at half-maximal effect; % is scaled to controls: 0 for no effect and ±100 for the full control effect
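Reporter virus HCVcc-Cre (~0.5 moi) infects cells exposed to compound; seeding density 1,000 cells/well with 4 h settling beforehand. Luminescence, 15 sec read, taken 44 h post-infection following a 15 min RT substrate incubation.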
VACV mCherry inh: vaccinia inhibition (mCherry reporter) | Vaccinia virus mCherry reporter infection, fluorescence | Potency, µM (top dose mostly 36.5 µM), for inactives: top-dose activity change, negative = inhibition, most hits filed as inhibitors | actives 0.63% (n = 310,000); calls by dose curve; tested in A549 cells; also: potency is read from the fitted curve at half-maximal effect; % is scaled to controls: 0 for no effect and ±100 for the full control effect; nearly all actives have a fitted effect of over 35% in size
HCV confirm: HCV inhibition, cherry-pick confirmation; actives 78% (n = 640); AID 720575; shares compounds with HCV inhibitor; HCVcc-Cre infectious virus cell assay, luciferase, inhibition; Potency, µM (highest dose often 41.8 µM), for the others: top-dose activity, negative = inhibition, usual class: inhibitors; also: potency is read from the fitted curve at half-maximal effect; nearly all actives have a fitted effect of over 80% in size
HCV host tox: toxic to HCV host cells, flagging false HCV inhibitors; shares compounds with HCV inhibitor; AID 720576; HCV host cell line cytotoxicity counterscreen; Potency, µM (doses to about 41.8 µM), without a hit: at the top dose activity change, negative = cytotoxicity, most hits filed as inhibitors; actives 22% (n = 640);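 also: potency is read from the fitted curve at half-maximal effect; 44 h compound exposure; % is scaled to controls: 0 for no effect and ±100 for the full control effect; nearly all actives have a fitted effect of over 55% in size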
Starred values were filed as active, the others as inactive; i = inactive; ? = inconclusive; / = not tested or not shown; [ ] = remark or other dose. Unless noted, calls follow the shape of the dose curve; as a rule, active = well fitted curve in the direction sought with a large enough effect; inconclusive = small, poorly fitted or top-dose-only effect, or another doubt; inactive = no such curve, though single readings can be large; an effect the other way counts as inactive or inconclusive.

SMILES	VACV Venus inh	HCMV inh	Marburg entry inh	LASV entry inh	HCV inhibitor	VACV mCherry inh	HCV confirm	HCV host tox
CCc1ccc2[nH]c(=O)c(CN(Cc3ccccc3OC)Cc3nnnn3Cc3ccco3)cc2c1	28µM*	5	?	?	8.9µM*	/	25µM*	44%
COc1ccc(N2CCN(CCCNC(=O)C3CCC(CNc4nc(=S)[nH]c5ccccc45)CC3)CC2)cc1 (stereo not given)	-9%	14	?	?	2.5µM*	-5%	6.3µM*	22µM*
CCOc1ccccc1NC(=O)CSc1ccc2nc(-c3ccccc3)cn2n1	-21%	5	/	-14%[46.1 µM]	/	-21%	/	/
COc1ccc(/C=N/NC(=O)c2ccco2)cc1Cn1nc(C)cc1C	-4%	39	-16%	10%	2%	i	/	/
Clc1ccc(-c2c[n+](Cc3ccc(Cl)c(Cl)c3)c3n2CCC3)cc1	/	/	/	/	4%	/	/	/
CC1CCCN(C(=O)c2cc3c(Cl)nc4ccccc4c3s2)C1 (stereo not given)	2%	-4	23%[46.1 µM]	-1%[46.1 µM]	/	-11%	/	/
CCOC(=O)C1CCCN(S(=O)(=O)c2ccc(S(=O)(=O)N(CC)CC)cc2)C1 (stereo not given)	-25%	-70*	/	/	0.89µM*	i	0.7µM*	1.8µM*
CCc1ccccc1N1CC(c2nc3ccccc3n2CC(C)C)CC1=O (stereo not given)	-8%	9	-31%[46.1 µM]	?	/	-14%	/	/
CCOC(=O)c1cc2n(c1/N=C/N(C)C)-c1ccccc1C2=O	6%	31	?	?	?	-18%	?	35%
Cc1occc1-c1nnc(SCC(=O)c2ccc(F)cc2)n1Cc1ccco1	-16%	-10	0%	-12%	?	-15%	/	/
COc1cc2nc(N3CCCN(C)CC3)nc(N)c2cc1OC	-16%	/	/	/	/	-19%	/	/
Cc1ccc(-c2nnc(Nc3ccc(Br)cc3)c3ccccc23)cc1S(=O)(=O)N1CCCCC1	-12%	-15	/	?	/	-12%	/	/
O=C(c1cn(-c2ccccc2)nc1-c1cccc([N+](=O)[O-])c1)N1CCCCC1	-9%	?	2%[46.1 µM]	-30%	?	-6%	11µM*	26%
COc1ccc(CC(=O)Nc2ccc(S(=O)(=O)NC(C)C)cc2)cc1	/	-29	-4%	-7%	?	/	/	/
COc1ccccc1CNC(=O)Cc1csc(NC(=O)Nc2ccccc2OC)n1	-23%	-4	?	?	?	-10%	18µM*	51%
O=C(Nc1ccc([N+](=O)[O-])cc1)Nc1ccc(OC(F)F)c(Cl)c1	8.9µM*	-101*	?	15µM*	?	?	7µM*	8.9µM*
Nc1nc(F)nc2c1ncn2[C@@H]1O[C@H](CO)[C@@H](O)[C@H]1O	1.1µM*	-96*	/	/	0.79µM*	1µM*	2µM*	6.3µM*
CCN(CC)CCNC(=O)Cn1ncc2c3ccccc3n(Cc3ccc(Cl)cc3)c2c1=O	-4%	11	-10%[46.1 µM]	4%[46.1 µM]	/	-10%	/	/
O=C(Oc1ccc(C(=S)N2CCOCC2)cc1)c1ccc([N+](=O)[O-])cc1[N+](=O)[O-]	/	5	/	/	7%	/	/	/
C#CCN1C=CC(=O)[C@@H](OC(=O)Nc2ccc(Cl)cc2)[C@H]1c1ccccc1Br	-6%	25	/	/	8.9µM*	-6%	?	1%
Cc1cccc(CN2CCN(CC(=O)NCCCN3CCN(c4ccc(F)cc4)CC3)C2=O)c1	/	?	?	-12%	5.6µM*	/	22µM*	?
Cc1ccc2c(c1)c1c3n2CCN(C(=O)c2cccc(C(F)(F)F)c2)C3CCC1 (stereo not given)	-13%	-36	-28%[46.1 µM]	-14%[46.1 µM]	/	-6%	/	/
O=c1cc(O)c2ccc(O)cc2o1	-21%	13	/	/	14%	0%	/	/
CCOC(=O)C1=C(CC)Nc2ccccc2N=C1NC(=O)c1oc2ccccc2c1C	-6%	69	?	?	?	-16%	13µM*	2%
CCCOc1ccc(NC(=O)CC2C(=O)N(CC)C(=S)N2CCNC(C)=O)cc1 (stereo not given)	-21%	-13	16%	-2%	10%	i	/	/
SMILES	VACV Venus inh	HCMV inh	Marburg entry inh	LASV entry inh	HCV inhibitor	VACV mCherry inh	HCV confirm	HCV host tox
c1ccc(-c2nn(-c3ccccc3)[n+](-c3ccccc3)n2)cc1	-11%	-95*	?	-26%	3.2µM*	-6%	25µM*	?
COc1ccc(/C=C/C(=O)Nc2cccc(S(=O)(=O)NC3=NCCCCC3)c2)cc1OC	/	-16	/	/	6.3µM*	/	20µM*	?
COc1ccc(C(=O)NCCNc2nc3c(C)cccc3cc2C#N)cc1OC	/	1	/	/	?	/	18µM*	26%
CS(=O)(=O)N(CC(=O)N/N=C/c1cccc2c1OCCO2)c1ccccc1Br	-27%	5	-7%	9%	3%	/	/	/
CCOc1ccccc1NC(=O)c1cnc2n(c1=O)CCS2	-9%	46	27%	4%	-6%	-16%	/	/
CC(C)(O)C(=O)NNC(=S)Nc1cccc(C(F)(F)F)c1	/	-33	/	/	13%	/	/	/
O=C1/C(=C/c2cccnc2)Oc2cc(OS(=O)(=O)c3ccc(F)cc3)ccc21	/	6	?	-22%	4.5µM*	/	25µM*	-29%
CCC(C)NC(=O)CN(c1ccc(OC)cc1)S(=O)(=O)c1ccccc1 (stereo not given)	-6%	-10	?	18%	7%	i	/	/
Cc1ccc(-n2c(SCC(=O)Nc3ccc(N4CCOCC4)cc3)nc3ccccc3c2=O)cc1	0%	?	?	-8%	?	-8%	?	15%
COc1ccc(OC)c(-c2csc(NC(=O)Cc3ccccc3)n2)c1	?	23	?	?	?	?	/	/
Cn1cc(CN(C(=O)Nc2ccc(Cl)c(Cl)c2)C2CCCCC2)c2ccccc21	-10%	28	-3%[46.1 µM]	0%[46.1 µM]	/	-28%	/	/
Cc1cc(SCC(=O)c2ccccc2)n2ncc(-c3ccccc3)c2n1	/	63	/	/	?	/	?	51%
COc1cc(OC)c(NC(=O)c2cccc(F)c2)cc1Cl	-3%	8	9%	?	?	-11%	?	35%
O=C(Nc1ccc(/C=C/c2nc3ccccc3o2)cc1)c1c(F)cccc1F	?	8	?	?	5.6µM*	/	4.4µM*	-32%
COc1cc(N)c(Cl)cc1C(=O)N[C@H]1CCN(CCCOc2ccc(F)cc2)C[C@H]1OC	-16%	-94*	/	/	1.8µM*	-9%	4.4µM*	4%
FCCCOc1ccc(-c2nccc(-c3ccc(F)cc3)n2)cc1	-17%	1	0%[46.1 µM]	4%	?	/	?	15%
Cc1noc(/C=C/c2ccccc2F)c1S(=O)(=O)N1CCC(C(=O)N2CCN(C)CC2)CC1	/	-29	/	/	4µM*	/	22µM*	?
